In PubChem BioAssay (Tox21):
Records with an inconclusive call do not appear. Where a call stands in place of a potency, no number is given. Calls of active or inactive are those of the source. The call rests on the fitted dose curve; in most records, active means well fitted activation curve with a large enough effect; inconclusive means small, poorly fitted or top-dose-only effect; inactive means flat fitted curve, though single readings scatter.

Test: qHTS assay to identify small molecule phospholipidosis (PLD) inducers (AID 1259344)
Conditions: HepG2 phospholipidosis, LipidTOX Red imaging, 24 h; series mostly up to 38.3 µM
How it was run: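 Accumulated phospholipid, stained red by LipidTOX during 24 h compound treatment of HepG2 cells at 37 C, is quantified from images as pit number and intensity, normalised per cell using Hoechst-stained nuclei.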
Potency means the concentration at half of the fitted maximal effect.

SMILES	Potency
COC(=O)[C@H]1[C@H]2C[C@H]3c4[nH]c5ccccc5c4CCN3C[C@H]2CC[C@@H]1O	inactive
CN(C)CCC(O)(c1ccccc1)c1ccccc1Cl (stereo not given)	inactive
N=C(N)n1cccn1	inactive
Cc1cc(=O)c(C(=O)N[C@@H](C(=O)N[C@@H]2C(=O)N3C(C(=O)O)=C(CSc4nnnn4C)CS[C@H]23)c2ccc(O)cc2)c[nH]1	inactive
C/C(=C\C(=O)OCCCCCCCCC(=O)O)C[C@@H]1OC[C@H](C[C@@H]2O[C@H]2[C@@H](C)[C@H](C)O)[C@@H](O)[C@H]1O	inactive
NCCCC[C@H](NC(=O)[C@@H]1CCCN1C(=O)[C@@H]1CSSC[C@H](N)C(=O)N[C@@H](Cc2ccc(O)cc2)C(=O)N[C@@H](Cc2ccccc2)C(=O)N[C@@H](CCC(N)=O)C(=O)N[C@@H](CC(N)=O)C(=O)N1)C(=O)NCC(N)=O	inactive
NCCO/C=C/[C@H](N)C(=O)O	inactive
CNCCC=C1c2ccccc2CCc2ccccc21	10 µM (active)
CN1C(C(=O)Nc2ccccn2)C(=O)c2sc(Cl)cc2S1(=O)=O (stereo not given)	inactive
N[C@H](CO)C(=O)O	inactive
CC/C=C\C/C=C\C/C=C\C/C=C\C/C=C\CCCC(=O)O	inactive
CC(=O)OCC(=O)[C@@]1(O)CC[C@H]2[C@@H]3CCC4=CC(=O)CC[C@]4(C)C3=CC[C@@]21C	inactive
C1CCc2nnnn2CC1	inactive
CC1(C)S[C@@H]2[C@H](NC(=O)[C@@H](NC(=O)N3CCNC3=O)c3ccccc3)C(=O)N2[C@H]1C(=O)O	inactive
C=CC[N@@+]12CC[C@@]34c5ccccc5N5/C=C6/[C@H]7C[C@H]8[C@@]9(CC[N@@+]8(CC=C)C/C7=C/CO)c7ccccc7N(/C=C(/[C@@H](C[C@@H]31)/C(=C\CO)C2)[C@H]54)[C@@H]69	inactive
C[S+](CC[C@H](N)C(=O)O)C[C@H]1O[C@@H](n2cnc3c(N)ncnc32)[C@H](O)[C@@H]1O (stereo not given in full)	inactive
CCC(NC(C)C)C(O)c1ccc(O)c(O)c1 (stereo not given)	inactive
NC[C@H]1O[C@H](O[C@H]2[C@H](O)[C@@H](O[C@H]3O[C@H](CO)[C@@H](O)[C@H](N)[C@H]3O)[C@H](N)C[C@@H]2N)[C@H](N)C[C@@H]1O	inactive
CCOC(=O)[C@H](CCc1ccccc1)N[C@@H](C)C(=O)N1[C@H](C(=O)O)C[C@H]2CCCC[C@@H]21	inactive
COc1cc2c(cc1O)CCN[C@]21CS[C@@H]2c3c(OC(C)=O)c(C)c4c(c3[C@H](COC1=O)N1[C@@H]2[C@H]2c3c(cc(C)c(OC)c3O)C[C@@H]([C@@H]1O)N2C)OCO4	inactive

SMILES	Potency
CC(C)OC(=O)Nc1ccc2nc(-c3cscn3)[nH]c2c1	inactive
CC(C)C[C@@H](NC(=O)[C@@H](O)[C@H](N)Cc1ccccc1)C(=O)O	inactive
CCCC(CCC)C(=O)OC1C[C@H]2CC[C@@H](C1)[N+]2(C)C (stereo not given in full)	inactive
CCN1\C(=C/C=C/C=C/c2sc3ccccc3[n+]2CC)Sc2ccccc21	inactive
N#Cc1c(N(CC(=O)O)CC(=O)O)sc(C(=O)O)c1CC(=O)O	inactive
C[C@@H]1C[C@H]2[C@@H]3C[C@H](F)C4=CC(=O)C=C[C@]4(C)[C@@]3(Cl)[C@@H](O)C[C@]2(C)[C@H]1C(=O)COC(=O)C(C)(C)C	inactive
O=P(O)(O)CP(=O)(O)O	inactive
CC1(C)S[C@@H]2[C@H](NC(=O)[C@H](N)c3ccc(O)cc3)C(=O)N2[C@H]1C(=O)O	inactive
CCOc1ccc(NC(=S)Nc2ccc(OCC)cc2)cc1	inactive
CO[C@H]1C[C@H](O[C@H]2[C@H](C)[C@@H](O[C@@H]3O[C@H](C)C[C@H](N(C)C)[C@H]3O)[C@@H](C)C[C@]3(CO3)C(=O)[C@H](C)[C@@H](O)[C@@H](C)[C@@H](C)OC(=O)[C@@H]2C)O[C@@H](C)[C@@H]1O	inactive
CC1CCCCN1CCCOC(=O)c1ccccc1 (stereo not given)	inactive
O=C(O)[C@@H]1C[C@H](CP(=O)(O)O)CCN1	inactive
Cc1ccc(C(C)(C)c2ccc(C)cc2)cc1	inactive
NC(N)=NCCCCN=C(N)N	inactive
COc1ccc(/C=C/C(=O)Nc2ccccc2C(=O)O)cc1OC	inactive
Cc1ncc(C[n+]2csc(CCOP(=O)(O)O)c2C)c(N)n1	inactive
O=C1c2ccccc2C(=O)C1c1ccc(F)cc1	inactive
COC(=O)C(CN)c1c[nH]c2ccc(OC)cc12 (stereo not given)	inactive
O=C(O)c1ccccc1O	inactive
CCC(=O)OC(OP(=O)(CCCCc1ccccc1)CC(=O)N1C[C@H](C2CCCCC2)C[C@H]1C(=O)O)C(C)C (stereo not given in full)	inactive
